Values joined by “and” are separate entries in the source; they are usually repeats but may differ in a detail not shown here. Equal values may be shown once. Results filed as inconclusive are left out. A call without a number means that no potency is given here. The source holds several records for some structures; these can differ, active in one and inactive in another. Active and inactive are the calls of the source. The call rests on the fitted dose curve; in most records, active means well fitted cell-killing curve with a large enough effect; inconclusive means small, poorly fitted or top-dose-only effect, or effect the other way; inactive means no such curve, though single readings can be large or run the other way.
Assay: Viability qHTS for spleen associated tyrosine kinase inhibitor (SYKi) drug resistant MV4-11 cells (AID 1963824); further: nearly all actives have a fitted effect of over 35% in size
Details: SYKi-resistant MV4-11 viability, CellTiter-Glo, 72 h; series mostly up to 45 µM
Description: Department of Medicine, Hematology/Oncology
University Hospital Frankfurt, Germany.
Trials have shown promising clinical activity of the selective SYK inhibitor entospletinib in patients with high expressing HOXA9/MEIS1 acute leukemias. As the development of resistance mechanisms is a common problem in the use of targeted drugs, we performed a chemical library screen to identify drug sensitivities in SYK inhibitor resistant AML cells. […] Glucocorticoids are potent immunosuppressants which work in part by inhibiting the transcription of cytokine genes.
Described herein is a viability screen to look for activity in the SYK inhibitor drug resistant cell line against four NCATS compound libraries (MIPE 5.0, NPC, NPACT, and Kinase) totaling 11372 compounds. Active hits were reacquired for confirmation and further secondary assay testing.
SEQUENCE No. (e.g., 1, 2, 3, etc.); […] (e.g., Cells, Incubation, Reagent, etc.); VALUE; DESCRIPTION.
1; Media; 2uL; white, solid-bottom Corning assay plate.
2; Compounds; 23nL; Echo acoustic dispenser.
3; Cell; 5uL; 500 cells per well.
4: Incubation; 72hr; 37 C, 5% CO2, 95% humidity.
5; Reagent; 3uL; CellTiter-Glo reagent (Promega).
6; Incubation; 10min; room temperature.
7; Detection; Luminescence; ViewLux plate reader (PerkinElmer).
NOTES (numbers refer to Sequence numbers above
1. Quantitative high-throughput screening (qHTS) of small molecule compounds was conducted on drug resistant SYKi MV4-11 cell line.
2. Twenty-three nanoliter of small molecule compounds were added to each assay plates using the Echo acoustic dispenser (Beckman Coulter).
3. Cells were seeded into the assay plates at a final density of 500 cells in 5uL of media per well using the Multidrop Combi dispenser.
4. Plates were covered with stainless steel gasketed lids and incubated for 72 hours at standard cell culture conditions.
5. Viability was assessed by adding 3uL of CellTiter-Glo detection reagent (Promega).
6. Plates were covered with gasket lids and incubated for 10 minutes at room temperature.
7. Luminescence was measured on a ViewLux plate reader (PerkinElmer).
Potency means the concentration at half of the fitted maximal effect.

Row | Compound | Potency
1 | O=C(/C=C/c1ccc(O)cc1)OC1[C@H](O)CC(O)(C(=O)O)C[C@H]1O (stereo not given in full) | inactive
2 | CCOC(=O)c1c(CSc2ccccc2)n(C)c2cc(Br)c(O)c(CN(C)C)c12 | 10.5 µM (active)
3 | O=C(CCCCCCC(=O)Nc1cccnc1)NO | 3.72 µM (active)
4 | Cc1nccn1CC1CCc2c(c3ccccc3n2C)C1=O (stereo not given) | inactive
5 | O=C(O)c1cc(N(Cc2ccc(C3CCCCC3)cc2)C(=O)c2ccc(Oc3ccccc3)cc2)ccc1O | 16.4 µM (active)
6 | CCOC(=O)c1c(C)n(C)c2ccc(O)cc12 | 7.5 µM (active) and inactive
7 | CC(=O)N1CCc2ccc(O)c(OC3OC(COC4OCC(O)(CO)C4O)C(O)C(O)C3O)c2C1Cc1ccc(O)cc1 (stereo not given) | inactive
8 | O=C(Oc1ccccc1)c1ccccc1O | inactive
9 | C=C1CC[C@H]2[C@@](C)(CCC[C@@]2(C)C(=O)O)[C@@H]1CCC(C)CCO (stereo not given in full) | inactive
10 | COc1cc2c(Oc3ccc4[nH]c(C)cc4c3F)ccnc2cc1OCC1(N)CC1 | 4.17 µM (active)
11 | Cc1sc2c(c1C)C(c1ccc(Cl)cc1)=N[C@H](CC(=O)NCCCCNC(=O)COc1cccc3c1C(=O)N([C@H]1CCC(=O)NC1=O)C3=O)c1nnc(C)n1-2 | 0.0461 µM (active)
12 | CCN(CC)CC(=O)OCC(=O)[C@@]1(O)CC[C@H]2[C@@H]3CCC4=CC(=O)CC[C@]4(C)[C@H]3[C@@H](O)C[C@@]21C | inactive
13 | COCC(=O)NC/C=C/c1ccc2ncnc(Nc3ccc(Oc4ccc(C)nc4)c(C)c3)c2c1 | 9.2 µM (active)
14 | CC(=O)N[C@@H](C(=O)O[C@H]1CCC(C)(C)[C@@H]2CCC3=C(COC3=O)[C@@]12C)C(C)C | inactive
15 | N#CC1C(=O)N=C(c2cc(Cl)ccc2O)C=C1c1cc(OCc2ccccc2)cc(OCc2ccccc2)c1 (stereo not given) | inactive
16 | COc1cc2ncnc(Nc3ccc(F)c(Cl)c3)c2cc1NC(=O)/C=C/CN1CCCCC1 | 1.64 µM (active)
17 | O=C(NCCO)c1cc(C(=O)NCCO)cc(C(=O)NCCO)c1 | inactive
18 | COc1cc(NC(=O)c2cccc(-n3cc(NC(=O)Nc4cccc(C)c4)cn3)c2)cc(OC)c1OC | 9.2 µM (active)
19 | COC1OC(=O)C2=C1C1(C)CCCC(C)(C)C1CC2O (stereo not given) | inactive
20 | CC1=CC(=O)CC(C)(C)[C@@]1(O)CC[C@@H](C)O[C@@H]1O[C@H](CO)[C@@H](O)[C@H](O)[C@H]1O | inactive

Row | Compound | Potency
21 | COc1ccc2c(c1)CC[C@@H]1[C@@H]2CC[C@]2(C)[C@@H](NCCCCCCN3C(=O)C=CC3=O)CC[C@@H]12 | 5.25 µM (active)
22 | O=[N+]([O-])c1cccc2[nH]c(CNc3nc(N4CCOCC4)nc4c3ncn4-c3ccsc3)nc12 | 0.0206 µM (active)
23 | O=C1NC(=O)C(c2cnc3ccccn23)=C1c1cn2c3c(cc(F)cc13)CN(C(=O)N1CCCCC1)CC2 | 51.7 nM (active) and 372 nM (active)
24 | CN(C)CCn1nnnc1SCC1=C(C(=O)O)N2C(=O)[C@@H](NC(=O)Cc3csc(N)n3)[C@H]2SC1 | inactive
25 | CSc1ccc2c(c1)C(N1CCN(C)CC1)Cc1ccccc1S2 (stereo not given) | 26.6 µM (active)
26 | COc1nc(N)nc2c1ncn2[C@@H]1O[C@H](CO)[C@@H](O)[C@@H]1O | inactive
27 | CC1(C)CCC[C@@]2(C)[C@H]1[C@H](O)C=C(CO)[C@]2(O)CO | inactive
28 | COC(=O)C1=COC(O[C@@H]2O[C@H](CO)[C@@H](O)[C@H](O)[C@H]2O)[C@@H]2[C@@](C)(O)[C@@H](OC(=O)/C=C/c3ccccc3)C[C@]12O (stereo not given in full) | inactive
29 | CCCCn1c(=O)n(Cc2ccccc2F)c(=O)c2[nH]c(Cc3ccc(NC(C)=O)cc3)nc21 | 18.6 µM (active)
30 | CC(C)(C)C(=O)NCCCC(=O)O | inactive
31 | Cc1ccc(C(C)(O)c2nc3ccccc3s2)c(C)c1 (stereo not given) | 16.6 µM (active)
32 | CC(C)=CC[C@@H](O)C1=CC(=O)c2c(O)ccc(O)c2C1=O | 2.63 µM (active)
33 | Cc1ncc(CO)c(C=O)c1O | inactive
34 | Cc1cc(O)c(C)c(C)c1O | inactive
35 | COC(=O)N[C@H](C(=O)N1[C@@H]2CC[C@@H](C2)[C@H]1c1nc2ccc(-c3ccc4c(c3)C(F)(F)c3cc(-c5cnc([C@@H]6CCC7(CC7)N6C(=O)[C@@H](NC(=O)OC)C(C)C)[nH]5)ccc3-4)cc2[nH]1)C(C)C | 3.99 µM (active)
36 | Cc1cc(NC(=O)C2=C(O)c3ccccc3S(=O)(=O)N2C)no1 | inactive
37 | O=C(OCc1ccccc1O[C@@H]1O[C@H](CO)[C@@H](O)[C@H](O)[C@H]1O)C1(O)C=CCCC1O (stereo not given in full) | inactive
38 | C[C@H](O)[C@H](O)/C=C/c1cccc(O)c1CO | 0.0092 µM (active)
39 | CC(/C=C/C1(O)C(C)CC(O)CC1(C)C)OC1OC(CO)C(O)C(O)C1O (stereo not given) | inactive
40 | CC(C)=CCC/C(C)=C/Cc1ccc(O)c(C2OC(=O)c3cc(C(=O)O)cc(O)c32)c1O (stereo not given) | inactive

Source: PubChem BioAssay (NCATS)
